# Measured values as given in PubChem BioAssay (Tox21).
# Where “and” joins values, the source holds several entries; their conditions need not be identical. Equal values may be shown once. Results filed as inconclusive are left out. A call without a number means that no potency is given here. A structure can be active in one record and inactive in another. Calls of active or inactive are those of the source. Calls come from the whole dose curve; as a rule, active = well fitted activation curve with a large enough effect in the repeat runs; inconclusive = weak or mixed curves, or effect the other way; inactive = no such curve, though single readings can be large or run the other way.
# Test: qHTS assay to identify small molecule agonists of the estrogen related receptor signaling pathway with the pleiotropic PPARgamma coactivator (PGC) from Tox21 10K library (AID 1224842); note: nearly all actives have a fitted effect of over 15% in size
# Details: PGC/ERR reporter cell line, luciferase ONE-Glo, 18 h; series mostly up to 92.4 µM
# Source text: National Center for Advancing Translational Sciences [NCATS] NIH Chemical Genomics Center [NCGC] U.S. Environmental Protection Agency [EPA] National Institutes of Environmental Health Sciences [NIEHS] National Toxicology Program [NTP] Assay overview: Estrogen related receptors (ERRs), the first orphan nuclear receptors discovered, play an important role in the control of cellular energy metabolism. ERRs are required for high-energy production in response to the environmental challenges. The pleiotropic PPARgamma coactivator (PGC) is a major partner of ERR and a key regulator in energy homeostasis. Together they have been implicated in the etiology of metabolic disorders such as Type 2 diabetes and metabolic syndrome. ERR-alpha was also identified as an adverse marker for breast cancer progression; ERR-alpha-positive tumors have a poor prognosis. To screen and to identify environmental compounds that perturb the PGC/ERR signaling pathways could provide valuable information for potential therapeutic or preventive measures in the treatment of metabolic disease. For identifying PGC/ERR agonists, PGC/ERR cell line (provided by NTP) has been used to screen Tox21 10K library.
# Assay Protocol Summary: The PGC/ERR cells were dispensed at 2,000 cells/5 ul/well in 1536-well white plates using a Multidrop dispenser. After the assay plates were incubated at a 37 C/5% CO2 incubator for 6 hours, 23 nL of compounds dissolved in DMSO, positive and negative controls or DMSO only was transferred to the assay plate by a pin tool. The plates were incubated at 37 C for 18 hours. 4 ul/well of One-Glo reagent was added into the assay plates using a Flying Reagent Dispenser. After 30-minute incubation at room temperature, the luminescence intensity in the plates was measured using a ViewLux plate reader.
# Potency is the fitted concentration of half-maximal effect.
row,SMILES,Potency
1,COCC(=O)N(c1c(C)cccc1C)C(C)C(=O)OC (stereo not drawn),inactive
2,CCOP(=S)(OCC)Oc1ccc2c(C)c(Cl)c(=O)oc2c1,inactive and 11.9 µM (active)
3,O=P1(N(CCCl)CCCl)NCCCO1 (stereo not drawn),inactive
4,OCCOc1ccccc1,inactive
5,CCNc1nc(Cl)nc(NCC)n1,inactive
6,O=C(O)CCl,inactive
7,C[C@]12CCC(=O)C=C1CC[C@@H]1[C@@H]2CC[C@]2(C)C(=O)CC[C@@H]12,inactive
8,COc1ccccc1N,inactive
9,O=[N+]([O-])c1ccccc1O,inactive
10,O=c1[nH]c(=O)n(Cl)c(=O)n1Cl,inactive
11,COP(=O)(OC)C(O)C(Cl)(Cl)Cl (stereo not drawn),inactive
12,CC(=O)[O][Hg][c]1ccccc1,inactive
13,O=c1nc(O)n(Cl)c(=O)n1Cl,inactive
